# Experimental data as given in PubChem BioAssay (NCI).
# Values joined by “and” are separate entries in the source; they are usually repeats but may differ in a detail not shown here. Equal values may be shown once. This is part of a sample that, as a whole, favours compounds with a hit. Of some 83,000 tested, about 20% had one in any assay.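 Single-concentration screen, 48 h exposure, 96-well plates. Endpoint: percent growth. Below 10 = active.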 Active and inactive are the calls of the source. Where a SMILES comes first, the peptide text is derived from it. [ ]: non-standard residue; d: D form. ξ: configuration not given here. ξV = CC(C)C(N)C(=O)O
# Assays:
# Assay in all cases: NCI-60 one-dose screen, 48 h (100 = growth as untreated, 0 = no growth, -100 = all killed)
# [1] = system: HCT-15 colon; settings: 10 µM
# [2] = system: HT29 colon; settings: 10 µM
# [3] = system: SNB-75 CNS; settings: 10 µM
# [4] = system: SNB-19 CNS; settings: 10 µM
# [5] = system: PC-3 prostate; settings: 10 µM
# [6] = system: UACC-62 melanoma; settings: 10 µM
# [7] = system: LOX IMVI melanoma; settings: 10 µM unless noted
# [8] = system: SK-MEL-28 melanoma; settings: 10 µM
# [9] = system: SK-MEL-2 melanoma; settings: 10 µM
# [10] = system: SN12C renal; settings: 10 µM
# [11] = system: UO-31 renal; settings: 10 µM
# [12] = system: TK-10 renal; settings: 10 µM
# [13] = system: ACHN renal; settings: 10 µM
# [14] = system: CAKI-1 renal; settings: 10 µM
# [15] = system: A498 renal; settings: 10 µM
# [16] = system: CCRF-CEM leukemia; settings: 10 µM
# [17] = system: MOLT-4 leukemia; settings: 10 µM
Structure (SMILES),growth [1],growth [2],growth [3],growth [4],growth [5],growth [6],growth [7],growth [8],growth [9],growth [10],growth [11],growth [12],growth [13],growth [14],growth [15],growth [16],growth [17]
COC1OCC(O)C(O)C1O (stereo not drawn),98.5% (inactive),104% (inactive),80.8% (inactive),113% (inactive),92.4% (inactive),105% (inactive),95.3% (inactive),106% (inactive),114% (inactive),103% (inactive),86.2% (inactive),92.9% (inactive),111% (inactive),89.7% (inactive),84.5% (inactive),107% (inactive),101% (inactive)
Nc1ccc2cc3ccc(N)cc3nc2c1,105% (inactive) and 15.3% (inactive),105% (inactive) and 4.36% (active),101% (inactive),108% (inactive) and 30.4% (inactive),94.5% (inactive) and 14.4% (inactive),109% (inactive) and -35.5% (active),105% (inactive) and -30.1% (active),108% (inactive) and -6.93% (active),-26.2% (active),,86.3% (inactive) and -14.7% (active),120% (inactive) and 25.8% (inactive),108% (inactive) and 1.69% (active),87.8% (inactive) and 4.44% (active),85.6% (inactive) and 1.64% (active),6.51% (active),90% (inactive) and 8.01% (active)
CC(C)C(NC(=O)CN)C(=O)O (stereo not drawn) (H-Gly-[ξV]-OH),109% (inactive) and 106% (inactive),101% (inactive) and 100% (inactive),104% (inactive) and 84.7% (inactive),106% (inactive),92.6% (inactive) and 88.6% (inactive),104% (inactive) and 94.5% (inactive),101% (inactive) and 102% (inactive),109% (inactive) and 107% (inactive),108% (inactive) and 109% (inactive),,84% (inactive),103% (inactive) and 93.9% (inactive),102% (inactive) and 109% (inactive),96.4% (inactive) and 97.1% (inactive),102% (inactive) and 99.9% (inactive),91.9% (inactive) and 96% (inactive),79.2% (inactive) and 101% (inactive)
Clc1ccc(/C=C/c2ccccn2)c(Cl)c1,68.2% (inactive),83.3% (inactive),61.2% (inactive),92.7% (inactive),85.9% (inactive),80.6% (inactive),91.3% (inactive),120% (inactive),107% (inactive),,59.6% (inactive),98% (inactive),104% (inactive),72.7% (inactive),,,79.5% (inactive)
